PubChem BioAssay (Tox21)
Records with an inconclusive call do not appear. Active and inactive are the calls of the source. Unless noted, calls come from the whole dose curve; as a rule, active = well fitted curve in the direction sought with a large enough effect in the repeat runs; inconclusive = weak or mixed curves; inactive = no such curve, though single readings can be large; an effect the other way counts as inactive or inconclusive.

Assays:
[1] = A CellTox Green Cytotoxicity Assay to monitor cytotoxicity in HEK293 cells - 32 hour (AID 1224881); note: nearly all actives have a fitted effect of over 40% in size
In short: (§1)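 Fluorescence from a DNA-binding dye excluded by viable cells was measured repeatedly in the same HEK293 wells (600 cells/well) during continuous compound exposure at 37 C. Each assay gives one read point: 0, 8, 16, 24, 32 or 40 h.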

[2] = A CellTox Green Cytotoxicity Assay to monitor cytotoxicity in HepG2 cells - 0 hour (AID 1224882); note: nearly all actives have a fitted effect of over 35% in size
In short: (§2)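 Real-time cytotoxicity: fluorescence of a cell-impermeant cyanine dye binding DNA of dead HepG2 cells, measured repeatedly (0–40 h) during compound exposure at 37 C. Cells seeded 600/well with reagent, dosed after 5 h.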

[3] = A CellTox Green Cytotoxicity Assay to monitor cytotoxicity in HepG2 cells - 32 hour (AID 1224883); note: nearly all actives have a fitted effect of over 50% in size
In short: as §2

[4] = A CellTox Green Cytotoxicity Assay to monitor cytotoxicity in HEK293 cells - 8 hour (AID 1224884); note: nearly all actives have a fitted effect of over 35% in size
In short: as §1

[5] = qHTS RealTime-Glo MT Cell Viability Assay in HepG2 cells - 16 hour (AID 1224885); note: nearly all actives have a fitted effect of over 50% in size
In short: (§3)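 Luminescence read-out: viable HepG2 cells reduce a prosubstrate to a NanoLuc substrate, giving a signal proportional to live cell number. Reads taken at 0, 8, 16, 24, 32 and 40 h of compound exposure at 37 C.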

[6] = qHTS RealTime-Glo MT Cell Viability Assay in HEK293 cells - 24 hour (AID 1224886); note: top concentration of the series differs between compounds; nearly all actives have a fitted effect of over 50% in size
In short: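 Nonlytic real-time viability readout: viable cells convert prosubstrate to NanoLuc substrate, giving luminescence proportional to live cell number. HEK293, 600 cells/well, compound added after 5 h, continuous culture at 37 C.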

[7] = qHTS RealTime-Glo MT Cell Viability Assay in HEK293 cells - 8 hour (AID 1224887); note: top concentration of the series differs between compounds; nearly all actives have a fitted effect of over 50% in size
In short: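 Luminescence, which tracks viable cell number through reduction of the prosubstrate to a NanoLuc substrate, was read over continuous 37 C culture. Cells (600/well) were premixed with reagent and rested 5 h before 23 nL of compound in DMSO was pinned.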

[8] = A CellTox Green Cytotoxicity Assay to monitor cytotoxicity in HEK293 cells - 16 hour (AID 1224888); note: nearly all actives have a fitted effect of over 35% in size
In short: as §1

[9] = qHTS RealTime-Glo MT Cell Viability Assay in HepG2 cells - 0 hour (AID 1224889); note: nearly all actives have a fitted effect of over 50% in size
In short: as §3

[10] = A CellTox Green Cytotoxicity Assay to monitor cytotoxicity in HepG2 cells - 8 hour (AID 1224890); note: nearly all actives have a fitted effect of over 45% in size
In short: as §2

[11] = qHTS assay to identify small molecule antagonists of the estrogen receptor alpha (ER-alpha) signaling pathway using the BG1 cell line in the presence of 0.1 nM 17-beta-estradiol - cell viability counter screen (AID 1259241); note: nearly all actives have a fitted effect of over 40% in size
In short: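 The cell line endogenously expresses full-length ER-alpha and carries four EREs driving luciferase. Cells are cultured 5 days hormone-free, treated 22 hr with compounds and 0.1 nM estradiol, then viability is read by fluorescence.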

[12] = qHTS assay to identify small molecule antagonists of the androgen receptor (AR) signaling pathway using the MDA cell line in the presence of 0.5 nM R1881 - cell viability counter screen (AID 1259242); note: nearly all actives have a fitted effect of over 45% in size
In short: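 Live-cell protease activity was measured by CellTiter-Fluor fluorescence after 30 min. Before that, MDA-kb2 MMTV-luciferase cells had 16 hr at 37C without CO2, exposed to test compounds and 0.5 nM R1881 final.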

[13] = qHTS assay to identify small molecule phospholipidosis (PLD) inducers (AID 1259344; active = well fitted curve in the direction sought with a large enough effect; an effect the other way counts as inactive or inconclusive)
In short: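 Read-out is LipidTOX Red fluorescence (ex 595/em 615) imaged in HepG2 cells after 24 h compound exposure at 37 C, with Hoechst nuclear counterstain (ex 352/em 461) allowing per-cell normalisation.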

[14] = qHTS assay to identify small molecule HDAC inhibitors (AID 1259364); note: top concentration of the series differs between compounds; nearly all actives have a fitted effect of over 45% in size
In short: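 Luminescence read after 30 min room-temperature HDAC-Glo incubation measures cellular class I/II HDAC activity. Compounds were applied for 2 hr at 37 C to HCT-116 wild-type cells seeded the day before.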

[15] = qHTS assay to identify small molecule HDAC inhibitors - cell viability counter screen (AID 1259365)
In short: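 Viability readout: CellTiter-Glo luminescence. Wild-type HCT-116 cells, 2hr compound treatment following overnight attachment at 37 C.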

[16] = qHTS assay to identify small molecule agonists of the sonic hedgehog signaling (Shh) pathway - cell viability counter screen (AID 1259366); note: nearly all actives have a fitted effect of over 50% in size
In short: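 Viability measured fluorometrically (CellTiter-Fluor, 1hr, 37C) in 3T3 Gli1-Luc reporter cells after 23hr compound exposure within a 24hr incubation at 37C/5% CO2.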

[17] = qHTS assay to identify small molecule antagonists of the sonic hedgehog signaling (Shh) pathway - cell viability counter screen (AID 1259367); note: nearly all actives have a fitted effect of over 55% in size
In short: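 Fluorescence read-out (CellTiter-Fluor, 1 hr at 37C) taken after 23 hr compound treatment of 3T3 Gli1-Luc cells stimulated with conditioned medium. Cells were seeded at 2,000 per well and pre-incubated 4 hr.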

[18] = qHTS assay to identify small molecule agonists of the sonic hedgehog signaling (Shh) pathway (AID 1259368; calls by dose curve;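 note: NIH/3T3-derived 3T3Gli1-Luc cells carrying a stable Gli1-driven firefly luciferase reporter; series mostly up to about 92 µM; nearly all actives have a fitted effect of over 15% in size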)
In short: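 Luminescence was read after 30 min at room temperature with luciferase reagent. Before that, 3T3Gli1-Luc cells (NIH/3T3 clone, stable Gli1-Luc reporter; 2,000/well) were exposed to compounds for 24 hr at 37C, 5% CO2, compounds being added 4 hr post-plating.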

[19] = molecular target: Androgen receptor (Homo sapiens) (UniProt P10275); assay: qHTS assay to identify small molecule antagonists of the androgen receptor (AR) signaling pathway using the MDA cell line in the presence of 0.5 nM R1881 (AID 1259243); note: nearly all actives have a fitted effect of over 50% in size
Sequence of Androgen receptor (Homo sapiens) (P10275 whole entry, looked up): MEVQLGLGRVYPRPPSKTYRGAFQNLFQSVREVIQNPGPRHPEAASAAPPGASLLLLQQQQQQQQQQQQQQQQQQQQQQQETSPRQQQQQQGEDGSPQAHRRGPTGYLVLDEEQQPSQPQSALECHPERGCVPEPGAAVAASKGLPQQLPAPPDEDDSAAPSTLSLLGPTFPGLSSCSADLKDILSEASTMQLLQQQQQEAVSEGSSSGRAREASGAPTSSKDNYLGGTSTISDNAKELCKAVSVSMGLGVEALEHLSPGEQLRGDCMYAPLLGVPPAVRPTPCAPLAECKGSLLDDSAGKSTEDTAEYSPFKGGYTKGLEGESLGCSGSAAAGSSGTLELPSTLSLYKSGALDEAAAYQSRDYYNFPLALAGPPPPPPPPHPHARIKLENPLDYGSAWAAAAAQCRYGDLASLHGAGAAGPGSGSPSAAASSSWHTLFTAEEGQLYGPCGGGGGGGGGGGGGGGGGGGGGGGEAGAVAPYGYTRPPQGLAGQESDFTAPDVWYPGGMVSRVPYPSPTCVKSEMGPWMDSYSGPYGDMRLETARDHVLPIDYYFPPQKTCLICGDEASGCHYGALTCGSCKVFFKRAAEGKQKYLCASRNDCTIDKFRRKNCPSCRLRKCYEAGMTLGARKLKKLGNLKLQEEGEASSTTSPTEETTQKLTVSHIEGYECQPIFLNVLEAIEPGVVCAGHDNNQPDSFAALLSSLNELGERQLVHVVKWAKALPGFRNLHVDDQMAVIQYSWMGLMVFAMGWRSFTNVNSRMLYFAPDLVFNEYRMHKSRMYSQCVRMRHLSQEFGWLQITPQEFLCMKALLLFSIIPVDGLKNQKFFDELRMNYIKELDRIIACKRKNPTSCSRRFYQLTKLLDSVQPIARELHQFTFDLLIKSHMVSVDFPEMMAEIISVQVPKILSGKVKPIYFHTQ
In short: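 Luminescent reporter readout (ONE-Glo, 30 min, room temperature) after 16 hr co-treatment of MDA-kb2 cells with test compounds and 0.5 nM R1881 final, at 37C without CO2. The MMTV-driven luciferase responds to both AR and GR.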

[20] = molecular target: Estrogen receptor (Homo sapiens) (UniProt P03372); assay: qHTS assay to identify small molecule antagonists of the estrogen receptor alpha (ER-alpha) signaling pathway using the BG1 cell line in the presence of 0.1 nM 17-beta-estradiol (AID 1259244); note: nearly all actives have a fitted effect of over 50% in size
Sequence of Estrogen receptor (Homo sapiens) (P03372 whole entry, looked up): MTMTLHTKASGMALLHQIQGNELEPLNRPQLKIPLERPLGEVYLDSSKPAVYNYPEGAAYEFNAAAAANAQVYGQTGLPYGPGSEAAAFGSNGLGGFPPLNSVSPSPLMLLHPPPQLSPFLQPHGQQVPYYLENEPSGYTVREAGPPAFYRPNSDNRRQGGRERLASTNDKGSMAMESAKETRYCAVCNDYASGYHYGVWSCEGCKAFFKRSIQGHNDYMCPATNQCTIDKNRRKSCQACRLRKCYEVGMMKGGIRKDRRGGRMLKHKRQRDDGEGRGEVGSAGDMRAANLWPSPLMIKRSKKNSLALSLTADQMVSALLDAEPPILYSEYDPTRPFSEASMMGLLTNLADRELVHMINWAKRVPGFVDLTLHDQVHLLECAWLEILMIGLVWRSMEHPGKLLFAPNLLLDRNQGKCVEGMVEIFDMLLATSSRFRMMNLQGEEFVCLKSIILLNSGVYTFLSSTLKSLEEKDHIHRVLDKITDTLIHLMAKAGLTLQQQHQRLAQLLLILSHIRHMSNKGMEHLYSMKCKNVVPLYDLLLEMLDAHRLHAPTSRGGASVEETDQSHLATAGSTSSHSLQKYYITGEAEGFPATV
In short: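 Luciferase luminescence (ONE-Glo, 30 min at room temperature) was read after 22 hr at 37C exposure to compounds plus 17beta-estradiol at 0.1 nM final. Cells were VM7Luc4E2 with endogenous ER-alpha and an ERE-driven luciferase, pre-cultured 5 days in hormone-depleted medium.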
% is set by controls: 0 for no effect and ±100 for the full control effect.

NCCS
inactive: Potency [1] | outcome [2] | Potency [3] | Potency [4] | outcome [5] | Potency [6] | Potency [7] | outcome [8] | Potency [9] | outcome [10] | Potency [11] | outcome [12] | outcome [13] | Potency [14] | outcome [15] | Potency [16] | Potency [17] | outcome [18]

CNC(=O)[C@H]1O[C@@H](n2cnc3c(NCc4cc(Cl)ccc4OCc4cc(C)no4)ncnc32)[C@H](O)[C@@H]1N
inactive: Potency [1] | outcome [2] | Potency [3] | Potency [4] | outcome [5] | Potency [6] | Potency [7] | outcome [8] | Potency [9] | outcome [10] | Potency [11] | outcome [12] | Potency [19] | Potency [20] | Potency [14] | outcome [15] | Potency [16] | Potency [17] | outcome [18]

O=C(O)c1cc(Br)c(O)c(Br)c1
inactive: Potency [1] | outcome [2] | Potency [3] | Potency [4] | outcome [5] | Potency [6] | Potency [7] | outcome [8] | Potency [9] | outcome [10] | Potency [11] | outcome [12] | Potency [19] | Potency [14] | outcome [15] | Potency [16] | Potency [17] | outcome [18]

CCCC(=O)C(C)=O
inactive: Potency [1] | outcome [2] | Potency [3] | Potency [4] | outcome [5] | Potency [6] | Potency [7] | outcome [8] | Potency [9] | outcome [10] | Potency [11] | outcome [12] | Potency [20] | Potency [14] | outcome [15] | Potency [16] | Potency [17] | outcome [18]

C[Si](C)=O
inactive: cytotoxicity increase [1] 10.3% [at 6.97 µM] | cytotoxicity [2] -2.11% [at 6.97 µM] | cytotoxicity increase [3] -6.59% [at 6.97 µM] | cytotoxicity increase [4] 1.88% [at 6.97 µM] | activity change, negative = cytotoxic [5] 0.315% [at 6.97 µM] | activity change, negative = cytotoxicity [6] 0.58% [at 6.97 µM] | activity change, negative = cytotoxicity [7] -1.9% [at 6.97 µM] | activity change [8] 1.45% [at 6.97 µM] | activity change, negative = cytotoxicity [9] 8.65% [at 6.97 µM] | cytotoxicity increase [10] -1.81% [at 6.97 µM] | activity change, negative = cytotoxicity [11] -11.4% [at 8.39 µM] | viability change, negative = cytotoxic [12] 2.02% [at 8.39 µM] | activity change, negative = inhibition [14] 1.64% [at 8.39 µM] | activity change, negative = cytotoxicity [15] 2.53% [at 8.39 µM] | viability change, negative = cytotoxic [16] -1.38% [at 8.39 µM] | viability change, negative = cytotoxic [17] 0.12% [at 8.39 µM] | activity change [18] 0.132% [at 8.39 µM]

COCCc1ccc(OCC2CO2)cc1 (stereo not given)
inactive: Potency [1] | outcome [2] | Potency [3] | Potency [4] | outcome [5] | Potency [6] | Potency [7] | outcome [8] | Potency [9] | outcome [10] | Potency [11] | outcome [12] | Potency [19] | Potency [20] | Potency [14] | Potency [16] | Potency [17] | outcome [18]

CC(C)NCC(O)COc1ccc(COCCOC(C)C)cc1 (stereo not given)
inactive: Potency [1] | outcome [2] | Potency [3] | Potency [4] | outcome [5] | Potency [6] | Potency [7] | outcome [8] | Potency [9] | outcome [10] | Potency [11] | outcome [12] | Potency [19] | Potency [20] | outcome [13] | Potency [14] | outcome [15] | Potency [16] | Potency [17] | outcome [18]

CCCCNC1CC(C)(C)NC(C)(C)C1
inactive: Potency [1] | outcome [2] | Potency [3] | Potency [4] | outcome [5] | Potency [6] | Potency [7] | outcome [8] | Potency [9] | outcome [10] | Potency [11] | outcome [12] | Potency [20] | Potency [14] | outcome [15] | Potency [16] | Potency [17] | outcome [18]

Cc1ccc2c(c1)OCC(=O)CO2
inactive: Potency [1] | outcome [2] | Potency [3] | Potency [4] | outcome [5] | Potency [6] | Potency [7] | outcome [8] | Potency [9] | outcome [10] | Potency [11] | outcome [12] | Potency [20] | Potency [14] | outcome [15] | Potency [16] | Potency [17] | outcome [18]

C=C(C)C(=O)OCCOP(=O)(O)OCCOC(=O)C(=C)C
inactive: Potency [1] | outcome [2] | Potency [3] | Potency [4] | outcome [5] | Potency [6] | Potency [7] | outcome [8] | Potency [9] | Potency [11] | outcome [12] | Potency [20] | Potency [14] | outcome [15] | Potency [16] | Potency [17] | outcome [18]

CC(=O)CCCCn1c(=O)c2c(ncn2C)n(C)c1=O
inactive: Potency [1] | outcome [2] | Potency [3] | Potency [4] | outcome [5] | Potency [6] | Potency [7] | outcome [8] | Potency [9] | outcome [10] | outcome [12] | Potency [20] | outcome [13] | Potency [14] | outcome [15] | Potency [16] | Potency [17] | outcome [18]

CC(=O)Nc1ccc(S(=O)(=O)Nc2ccc([N+](=O)[O-])cc2)cc1
inactive: Potency [1] | outcome [2] | Potency [3] | Potency [4] | outcome [5] | Potency [6] | Potency [7] | outcome [8] | Potency [9] | outcome [10] | outcome [12] | Potency [20] | outcome [13] | Potency [14] | outcome [18]

O=C(OCC(COC(=O)c1cccnc1)(COC(=O)c1cccnc1)COC(=O)c1cccnc1)c1cccnc1
inactive: Potency [1] | outcome [2] | Potency [3] | Potency [4] | outcome [5] | Potency [6] | Potency [7] | outcome [8] | Potency [9] | Potency [11] | outcome [12] | Potency [19] | Potency [20] | outcome [13] | Potency [14] | outcome [15] | Potency [16] | Potency [17] | outcome [18]

COc1ccc(OC)c(Cl)c1
inactive: Potency [1] | outcome [2] | Potency [3] | Potency [4] | outcome [5] | Potency [6] | Potency [7] | outcome [8] | Potency [9] | Potency [11] | outcome [12] | Potency [19] | Potency [14] | outcome [15] | Potency [16] | Potency [17] | outcome [18]
